Tests used:
Assay type in all cases: functional
[1] = biological target: Solute carrier family 2, facilitated glucose transporter member 1 (Homo sapiens) (UniProt P11166); test: ST_JUDE_LEISH: Cytotoxicity at 2uM final concentration against transgenic Leishmania Mexicana promastigotes LmGLUT1 that are glucose transport deficient and complemented with the human glucose transporter GLUT1. Activity is measured by DNA content using SYBR green in vitro
[2] = biological target: Hexose transporter 1 (Plasmodium falciparum) (UniProt O97467); test: ST_JUDE_LEISH: Cytotoxicity at 2uM final concentration against transgenic Leishmania Mexicana promastigotes LmPfHT that are glucose transport deficient and complemented with the Plasmodium falciparum hexose transporter. Activity is measured by DNA content using SYBR green in vitro
[3] = biological target: Glucose transporter (Leishmania mexicana) (UniProt O61059); test: ST_JUDE_LEISH: Cytotoxicity at 2uM final concentration against transgenic Leishmania Mexicana promastigotes LmGT2 that are glucose transport deficient and complemented with the L. Mexicana glucose transporter 2. Activity is measured by DNA content using SYBR green in vitro

Chain of Solute carrier family 2, facilitated glucose transporter member 1 (Homo sapiens) (P11166 whole entry): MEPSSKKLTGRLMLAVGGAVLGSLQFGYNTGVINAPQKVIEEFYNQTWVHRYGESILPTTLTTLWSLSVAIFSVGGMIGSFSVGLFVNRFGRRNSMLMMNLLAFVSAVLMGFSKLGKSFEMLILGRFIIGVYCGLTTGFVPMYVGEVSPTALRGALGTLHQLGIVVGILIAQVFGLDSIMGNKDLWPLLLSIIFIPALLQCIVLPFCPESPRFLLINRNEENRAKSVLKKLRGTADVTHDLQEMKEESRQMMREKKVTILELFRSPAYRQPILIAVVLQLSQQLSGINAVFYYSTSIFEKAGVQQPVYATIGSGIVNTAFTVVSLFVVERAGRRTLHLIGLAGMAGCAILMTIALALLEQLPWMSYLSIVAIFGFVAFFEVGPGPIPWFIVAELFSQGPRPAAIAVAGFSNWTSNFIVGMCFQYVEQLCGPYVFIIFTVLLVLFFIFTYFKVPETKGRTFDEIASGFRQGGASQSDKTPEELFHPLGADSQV

Structure (SMILES)	inhibition [1]	inhibition [2]	inhibition [3]
COc1cccc(CC(=O)N2CCC(n3c(C)nc4ccc(F)cc43)CC2)c1	2.08%	4.64%	2.33%
CCOC(=O)Cn1ccc2c(NCc3ccccc3)nc(C)nc21	0.48%	1.38%	2.53%
COc1ccc(Nc2nccc(-c3ccc(NC(=O)c4cc5cc(F)ccc5[nH]4)cc3)n2)cc1	-0.57%	0.09%	-1.37%
Cc1cccc2nc(-c3cccc(-c4ccc(NC(=O)Nc5ccsc5)cc4)c3)[nH]c12	5%	4.66%	2.53%
Cc1cccc2nc(-c3cccc(-c4ccc(CNCc5ccc(S(C)(=O)=O)cc5)cc4)c3)[nH]c12	11.9%	6.88%	7.97%
Nc1ccc(-c2nc3c(ccc4ccccc43)[nH]2)cc1	2.25%	1.85%	0.2%
O=C(Nc1cccc(-c2ccc(-c3nc4cc(C(F)(F)F)ccc4[nH]3)s2)c1)c1c[nH]cn1	0.15%	-0.45%	0.77%
N=C(N)Nc1nc(-c2cccc(NC(=O)C(F)(F)F)c2)cs1	2.35%	2.8%	3.35%
O=C(Cc1ccc[n+]([O-])c1)Nc1cccc(-c2cccc(-c3nc4cc(F)ccc4[nH]3)c2)c1	1.61%	1.76%	4.13%
CCc1cc2c(=O)c(-c3nc(C)cs3)c([C@H](N)Cc3ccc(O)cc3)oc2cc1O	2.9%	2.34%	7.8%
Clc1ccc(-c2ccc(CNCCCN3CCCC3)cc2)cc1	4.04%	3.04%	3.65%
O=C(Nc1ccc2c(c1)CN(Cc1ccc(N3CCCC3)o1)CCC2)c1ccoc1	19.8%	12.8%	2.73%
O=C1C(=Cc2cc(Cc3ccccc3)ccc2O)SC(=S)N1Cc1ccccc1	8.42%	7.14%	8.43%
COc1ccc(CCN(C)CCOc2ccc(NC(=O)c3cccc4cc5ccccc5nc34)cc2)cc1OC	2.4%	1.69%	1.88%
O=C(Nc1cc(Cl)ccc1-n1cncn1)C1(c2ccccc2)CC1	2.59%	6.43%	5.68%
CC(C)CNCc1cccc(-c2cccc(CN(CCCN3CCN(C)CC3)C(=O)/C=C/c3ccccc3)c2)c1	-1.06%	-1.23%	-4.91%
COc1cc(C(=O)NC2CCN(Cc3ccccc3)CC2)ccc1-c1nc2cc(Cl)c(Cl)cc2[nH]1	0.11%	1.66%	0.13%
CCCCc1ccc(-c2ccc(-c3c(C)[nH]c(C)c(Br)c3=O)cn2)cc1	2.88%	3.53%	1.52%
COc1ccc2nccc([C@@H](O)CN3CCC(NCc4nc5cc(F)ccc5o4)CC3)c2c1	8.07%	6.24%	1.01%
CCCCNC(=O)c1cc(CNC2CCCCC2)ccc1-c1cccc(CNCc2ccc(-c3ccccc3)cc2)c1	5.94%	5.46%	2.67%
O=C(/C=C/c1ccc(Cl)c(Cl)c1)NC1CCC(CN2CCC(c3nc4ccccc4s3)CC2)CC1 (configuration not stated)	0.92%	5.64%	-1.65%
CN(C)CCc1coc2ccc(C(=O)Nc3ccc(-c4ccc(O)cc4)cc3)cc12	4.69%	4.41%	2.77%
C[C@H]1CN(Cc2cccc(-c3cc(CNC(=O)c4cccc(C(=O)c5ccc(Cl)c(Cl)c5)c4)ccc3F)c2)CCN1	1.24%	2.34%	1.43%
CNC(=N)c1ccc(NC(=O)c2ccc(C(=O)Nc3ccc(C(=N)NC)cc3)cc2)cc1	1.44%	2.97%	1.84%
N#Cc1cccc(-c2cnc(N)c(-c3nc4cc(S(N)(=O)=O)ccc4[nH]3)c2)c1	1.03%	1.38%	2.21%

Structure (SMILES)	inhibition [1]	inhibition [2]	inhibition [3]
COc1ccc(CNc2ncnc3c2[nH]c2ccc(F)cc23)cc1	7.12%	7.69%	4.52%
CCCC(CNCc1cccc(C)c1)CNc1cc(=O)c2ccccc2[nH]1 (configuration not stated)	10.9%	11.9%	11.9%
Cc1cc(N(C)C)nc(Nc2ccc(NC(=O)c3ccccc3F)cc2)n1	1.36%	12.2%	2.04%
NCC1CCCN1Cc1ccc(-c2cccc(-c3nc4cc(F)ccc4[nH]3)c2)cc1 (configuration not stated)	3.25%	1.31%	1.35%
CCCCOc1ccc(/C=C/c2ccc(-c3c(C)[nH]c(C)c(Cl)c3=O)s2)cc1	-1.17%	2.35%	-1.25%
Cc1c[nH]c(-c2cccc(C(=O)NC3CCC(CCN4CCc5ccc(C#N)cc5CC4)CC3)c2)n1 (configuration not stated)	2.16%	1.04%	1.55%
CN(C)Cc1ccc(O)c(-c2ccc(C(C)(C)C)cc2)n1	-0.79%	0.1%	2.74%
CCOC(=O)c1nc(-c2ccc(Cl)cc2)[nH]c1NC(=S)NCCCN1CCOCC1	-0.48%	1.52%	-2.41%
COc1cccc(-c2ccc(C(=O)NC3CCN(Cc4ccc(C(C)(C)C)cc4)CC3)s2)c1	0.02%	0.82%	-1.18%
CCCc1cnc2nc(N)nc(N)c2c1C	-2.96%	-0.62%	0.34%
Cc1cc(N[C@@H](CC(C)C)C(=O)Nc2ccccc2)nc(NCC2CCCCC2)n1	10.2%	9.8%	5.12%
COc1ccc2[nH]c(C)cc(=NN=Cc3ccc(F)cc3)c2c1	4.47%	5.21%	1.88%
O=C(CN1CCN(C(=O)c2ccco2)CC1)Nc1ccc(Br)cc1Cl	-3.24%	-1.31%	-0.59%
CCC(=O)c1cc(C(=O)NCCc2cccc(OC)c2)ccc1OC	12.4%	11.3%	11.3%
Fc1ccc2c(NN=Cc3ccccc3F)ccnc2c1	0.28%	-0.28%	0.43%
Cc1cc(=NN=Cc2ccccn2)c2cc(C(F)(F)F)ccc2[nH]1	-0.43%	-1.03%	-1.17%
CC(C)NCc1cccc(-c2cccc(-c3nc4ccccc4[nH]3)c2)c1	-1.73%	0.59%	-1.69%
COc1cccc(Nc2nc(C)cc(NC3CCN(Cc4ccccc4)CC3)n2)c1	5.81%	3.9%	0.8%
CCCCOc1ccccc1C(=O)NCc1csc(-c2ccccc2)n1	-0.31%	1.14%	0.41%
Cc1nc(NCc2ccccc2)cc(Nc2cc(NCc3ccccc3)nc(C)n2)n1	4.26%	3.76%	1.98%
Cc1ccc(CNC(=N)NC(=O)c2nc(Cl)c(NCc3ccc(Cl)cc3)nc2N)c(C)c1	-0.6%	0.67%	1.11%
CC(=O)Nc1cccc(C(=O)Nc2ccc(-c3cccc(-c4nc5cccc(C)c5[nH]4)c3)cc2)c1	0.48%	1.78%	0.36%
CCOc1c(Br)cc(Br)cc1CNCCCCNc1nc2ccccc2[nH]1	3.08%	2.4%	3.2%
COc1ccnc(NCCCNCc2cn(S(=O)(=O)c3ccccc3)c3ccccc23)c1	2.74%	3.67%	0.11%
NC(=O)c1cnc2ccc(-c3cncs3)cc2c1Nc1ccc(F)c(Cl)c1	1.94%	2.75%	1.95%

Structure (SMILES)	inhibition [1]	inhibition [2]	inhibition [3]
Cc1nnsc1C(=O)Nc1cccc(-c2cccc(-c3nc4cccc(C)c4[nH]3)c2)c1	-0.36%	-1.04%	-5.1%
O=C(NCCN1CCC(NC(=O)c2ccc(-c3ccccn3)s2)CC1)c1cccc(C(F)(F)F)c1	3.66%	2.93%	3.43%
Cc1cccc2c(C(=O)NC3CCN(Cc4ccccc4)CC3)cc(-c3cccnc3)nc12	1.6%	1.08%	-0.31%
c1ccc2[nH]c(-c3ccc(-c4ccc(CN5CCN(CCN6CCOCC6)CC5)cc4)cc3)nc2c1	11.2%	12.4%	4.36%
COc1cccc(C(=O)OC2=C3CCC(=O)C3(C)CCC2=O)c1 (configuration not stated)	5.35%	4.65%	6.31%
Cc1ccccc1N1CCN(c2ccc(C(=O)NC3CC3)cn2)CC1	10.9%	8.46%	4.25%
NC1CCN(CCNCc2cccc(-c3ccc(-c4nc5cc(F)ccc5[nH]4)cc3)c2)C1 (configuration not stated)	7.06%	11.1%	6.13%
O=C(NCc1cccc(F)c1)Nc1cccc(-c2ccc(-c3nc4cc(F)ccc4[nH]3)cc2)c1	2.2%	3.53%	6.86%
NC1CCN(Cc2ccc(-c3ccc(-c4nc5ccccc5[nH]4)s3)cc2)C1 (configuration not stated)	3.97%	1.77%	3.21%
CCCCNC(=N)Nc1ccc(OCCCOc2ccc(NC(=N)NCCCC)cc2)cc1	-1.92%	-1.63%	0.01%
O=C(/C=C/c1ccc(Cl)c(Cl)c1)NCCCCCN1CCC(CCNC(=O)/C=C/c2ccccc2F)CC1	2.07%	-1.13%	2.95%
CC(NCCC1CCC(NC(=O)N[C@H](C)C(O)(c2ccccc2)c2ccccc2)CC1)c1cccc2ccccc12 (some centres not stated)	16.8%	16.2%	13.4%
COc1ccc2c(c1C1CCN(CCCCNC(=O)c3ccc(NC(=O)c4ccc(Cl)cc4)cc3)CC1)CCCC2	-1.16%	-1.03%	-1.07%
c1cc(-c2ccc(CNCCCn3ccnc3)cc2)cc(-c2nc3ccccc3[nH]2)c1	2.87%	2.53%	0.93%
COc1cccc(-c2cnc(-c3ccncc3)nc2C2CCN(Cc3ccc(NC(C)=O)cc3)CC2)c1	3.49%	4.22%	1.53%
CCC(CC)(Cc1ccccc1)NC(=O)[C@H](CC(C)C)Nc1ccc(C#N)c2ccccc12	13.3%	10.4%	10.7%
CCCC(C)N(Cc1ccc(C(C)(C)C)cc1)C(=O)c1cccc(C#N)c1 (configuration not stated)	-1.28%	0.07%	-1.38%
Cc1ccnc(NC(c2cccc(OCc3ccccc3)c2)c2ccc3cccnc3c2O)c1 (configuration not stated)	0.07%	1.21%	-1.47%
FC(F)(F)c1ccc2[nH]ccc(=NN=Cc3ccccc3)c2c1	1.45%	-0.56%	0.98%
O=C(Nc1cccc(-c2ccc(CN3CCC(O)CC3)cc2)c1)c1ccc(Cl)cc1	2.51%	3.64%	1.52%
CN(C)CC(=O)NCC(NCCCNc1cc(=O)c2ccccc2[nH]1)c1cc(Br)cc(Br)c1 (configuration not stated)	5.5%	5.13%	5.64%
O=C(Nc1ccc(Cl)cc1Cl)NC1CCN(CCCCCNC(=O)C2CC2c2ccc(Cl)c(Cl)c2)CC1 (configuration not stated)	10.1%	11.3%	9.23%
CN(C)CCCNc1ncnc2c1[nH]c1ccc(Cl)cc12	1.91%	3.62%	1.6%
Clc1cccc(C23N/C(=N\c4nc5ccccc5[nH]4)NC2(c2ccccc2)N/C(=N\c2nc4ccccc4[nH]2)N3)c1 (configuration not stated)	5.03%	4.69%	4.94%
